Records with an inconclusive call do not appear. Active and inactive are the calls of the source. Unless noted, the call rests on the fitted dose curve.
Experiments:
[1] = Nuclear factor erythroid 2-related factor 2/antioxidant responsive element (Nrf2/ARE) small molecule agonists: qHTS cell viability counter screen in human keratinocytes (AID 1919968; active means well fitted curve in the direction sought with a large enough effect in the repeat runs; an effect the other way counts as inactive or inconclusive; further: nearly all actives have a fitted effect of over 55% in size; further: potency means the concentration at half of the fitted maximal effect)
In short: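 KeratinoSens cells (HaCaT keratinocytes stably carrying an ARE-luciferase reporter) were seeded at 1,500 cells/well and rested 5 h at 37 C/5% CO2. They were then exposed to compounds in DMSO for 23 h. Viability was read by CellTiter-Fluor fluorescence after 1 h.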

[2] = Nuclear factor erythroid 2-related factor 2/antioxidant responsive element (Nrf2/ARE) small molecule agonists: luciferase reporter gene qHTS assay in human keratinocytes (AID 1919969); further: nearly all actives have a fitted effect of over 35% in size; further: potency means the concentration at half of the fitted maximal effect
[3] = biological target: Gonadotropin-releasing hormone receptor (Homo sapiens) (UniProt P30968); test: Human gonadotropin-releasing hormone receptor (GnRHR) small molecule agonists, calcium flux assay in GnRHR-HEK293 cells (AID 1920063); further: nearly all actives have a fitted effect of over 35% in size
In short: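 HEK293 cells stably expressing human GnRHR were plated 18 h at 37 °C, loaded with calcium dye 1 h at 37 °C, then given compound in agonist mode; fluorescence (Ex/Em 480/540) read kinetically for 3 min at 1 s intervals.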

[4] = biological target: KiSS-1 receptor (Homo sapiens) (UniProt Q969F8); test: Human kisspeptin (KISS1R) small molecule agonists, calcium flux assay in KISS1R-HEK293 cells (AID 1920064; active means well fitted curve in the direction sought with a large enough effect in the repeat runs; an effect the other way counts as inactive or inconclusive)
In short: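 HEK293 cells stably expressing human KISS1R were plated 18 h at 37 °C, loaded with calcium dye for 1 h at 37 °C, then given compound by pin tool. Fluorescence (Ex/Em 480/540) was read kinetically for 3 min.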

[5] = G protein-coupled receptor (GPCR) small molecule agonists, calcium flux assay: HEK293 wild type cell line counter screen (AID 1920065)
In short: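 Cells were plated and cultured 18 h at 37 C/5% CO2, then loaded with calcium dye for 1 h at 37 C. Compounds in DMSO were pin-transferred in agonist mode, and fluorescence (Ex/Em 480/540) was read kinetically for 3 min at 1 s intervals.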

[6] = p53 small molecule agonists, cell-based qHTS assay with human liver microsomes (AID 1963577);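 further: p53 response element beta-lactamase reporter cells with liver microsomes plus NADPH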
In short: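 p53RE-bla cells; 5 h settle, 37 C/5% CO2; cpd + HLM 0.5 mg/mL + NADPH 0.5 mg/mL (final); 16 h 37 C; LiveBLAzer 2 h RT dark; fluorescence readout.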

[7] = p53 small molecule agonists, cell-based qHTS assay with rat liver microsomes (AID 1963578)
In short: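 Rat liver microsome activation: microsomes 0.5 mg/mL, NADPH 0.5 mg/mL final; p53RE-bla cells, 16 h 37 C; LiveBLAzer readout, 2 h RT dark.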

[8] = p53 small molecule agonists, cell-based qHTS assay with human liver microsomes: qHTS cell viability counter screen (AID 1963579); further: nearly all actives have a fitted effect of over 45% in size; further: potency means the concentration at half of the fitted maximal effect
In short: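 Luminescent CellTiter-Glo read-out, 30 min at room temperature, gauged cytotoxicity in p53RE-bla cells exposed 16 h at 37 C to DMSO-dissolved compounds with metabolic activation by human liver microsomes and NADPH, each 0.5 mg/mL final.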

[9] = biological target: 5-hydroxytryptamine receptor 2A (Homo sapiens) (UniProt P28223); test: 5-hydroxytryptamine receptor 2A (HTR2A) small molecule antagonists, cell-based qHTS assay (AID 1963586); further: nearly all actives have a fitted effect of over 45% in size
In short: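 Antagonist-mode intracellular calcium assay: DOI (4 nM) added after 5 min compound pre-incubation at room temperature to dye-loaded HTR2A-CHO cells. Fluorescence followed for 3 min, sampled every second.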

[10] = biological target: 5-hydroxytryptamine receptor 2A (Homo sapiens) (UniProt P28223); test: 5-hydroxytryptamine receptor 2A (HTR2A) small molecule agonists, cell-based qHTS assay (AID 1963587); further: nearly all actives have a fitted effect of over 30% in size; further: potency means the concentration at half of the fitted maximal effect
In short: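 Kinetic calcium-flux fluorescence (2 min, 1 sec intervals) after compound addition in agonist mode. HTR2A-CHO cells were cultured 18 h, then dye-loaded 1 h at 37 C.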

[11] = biological target: Muscarinic acetylcholine receptor M1 (Homo sapiens) (UniProt P11229); test: Cholinergic receptor muscarinic 1 (CHRM1) small molecule antagonists, cell-based qHTS assay (AID 1963588); further: nearly all actives have a fitted effect of over 40% in size; further: potency means the concentration at half of the fitted maximal effect
In short: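 CHRM1-CHO calcium-flux assay, antagonist mode. Cells were seeded 18 h, dye-loaded 1 h at 37 C and given compound for 5 min at RT, then acetylcholine was added at 50nM. FDSS fluorescence was read 3 min; 15 concentrations, three runs.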

[12] = biological target: Muscarinic acetylcholine receptor M1 (Homo sapiens) (UniProt P11229); test: Cholinergic receptor muscarinic 1 (CHRM1) small molecule agonists, cell-based qHTS assay (AID 1963589); further: nearly all actives have a fitted effect of over 35% in size
In short: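 CHO cells stably expressing human CHRM1, seeded 18 h at 37 C/5% CO2, dye-loaded 1 h at 37 C, then given compound in agonist mode; intracellular calcium fluorescence read kinetically at 1 s intervals. Fifteen concentrations, three independent runs.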

[13] = cAMP Responsive Elements (CRE) small molecule agonists, cell-based qHTS assay (AID 1963590)
In short: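 CRE-bla HEK 293T cells in DMEM with 10% dialyzed FBS, NEAA, pyruvate and 25 mM HEPES were plated 18 h at 37 C/5% CO2, then exposed to compounds in DMSO for 3 h before LiveBLAzer B/G FRET substrate addition.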

[14] = biological target: Beta-2 adrenergic receptor (Homo sapiens) (UniProt P07550); test: Adrenergic beta2 receptor (ADRB2) small molecule antagonists, cell-based qHTS assay (AID 1963592); further: series mostly up to about 92 µM; nearly all actives have a fitted effect of over 50% in size
In short: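 Cells (CHO, stable ADRB2 overexpression) incubated 18-20hr at 37C; compounds added from DMSO; agonist mix (1nM isoproterenol, 100uM IBMX, 25uM Ro-20-1724) added; 0.5hr RT; d2-cAMP and anti-cAMP-cryptate added; 1hr RT; 665/615 nm read.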

[15] = biological target: D(2) dopamine receptor (Homo sapiens) (UniProt P14416); test: Dopamine D2 receptor (DRD2) small molecule agonists, cell-based qHTS assay (AID 1963594); further: nearly all actives have a fitted effect of over 35% in size
In short: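 cAMP accumulation in DRD2-HEK293 cells measured by HTRF after 1 h detection; compounds added 10 min before NKH477 (200nM […]) forskolin-analogue stimulation, 30 min at room temperature, with Ro20-1724 present at 0.1 mM final.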

[16] = cAMP Responsive Elements (CRE) small molecule antagonists, cell-based qHTS assay (AID 1963591; active means well fitted inhibition curve with a large enough effect in the signal ratio in the repeat runs, not every such curve was filed as active; the % refers to the signal ratio)
In short: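 CRE-bla HEK293T cells were plated 18 h at 37 °C/5% CO2, pinned with compound in DMSO, then stimulated with NKH477 at 0.25 uM final for 3 h. LiveBLAzer B/G FRET substrate was added and plates incubated 2 h at room temperature.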

[17] = biological target: D(2) dopamine receptor (Homo sapiens) (UniProt P14416); test: Dopamine D2 receptor (DRD2) small molecule antagonists, cell-based qHTS assay (AID 1963595; active means well fitted inhibition curve with a large enough effect in the signal ratio in the repeat runs, with a control signal flat; the % refers to the signal ratio)
In short: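 Cells were plated and grown for 24 h at 37 °C. Ro20-1724 (0.1 mM final) went in first, then compound for 10 min. NKH477 (200 nM) with quinpirole (12 nM) followed for 30 min at RT, then HTRF detection reagents for 1 h.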

[18] = p53 small molecule agonists, cell-based qHTS assay with rat liver microsomes: qHTS cell viability counter screen (AID 1963580); further: nearly all actives have a fitted effect of over 45% in size
In short: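 HCT-116 p53RE-bla, 4,000 cells/well, 5 h pre-incubation; cpd + rat liver microsomes 0.5 mg/mL + NADPH 0.5 mg/mL (final); 16 h, 37 C; CellTiter-Glo, 30 min RT; luminescence.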

[19] = p53 small molecule agonists, cell-based qHTS assay: qHTS cell viability counter screen (AID 1963581); further: nearly all actives have a fitted effect of over 45% in size; further: potency means the concentration at half of the fitted maximal effect
In short: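 p53RE-bla HCT-116 cells were exposed to compounds for 16 h at 37 C; after the beta-lactamase FRET read in the same wells, CellTiter-Glo was added and luminescence (intracellular ATP) read after 30 min at room temperature.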

[20] = p53 small molecule agonists, cell-based qHTS assay (AID 1963582; active means well fitted activation curve with a large enough effect in the signal ratio in the repeat runs, not every such curve was filed as active; the % refers to the signal ratio; further: potency means the concentration at half of the fitted maximal effect)
In short: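 p53RE-bla beta-lactamase reporter cells rested 5 h at 37 C/5% CO2, then received compounds in DMSO by pin transfer and were incubated 16 h at 37 C. LiveBLAzer B/G FRET substrate was loaded for 2 h at room temperature before fluorescence reading.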

Measured: Potency

Sequence of Beta-2 adrenergic receptor (Homo sapiens) (P07550 whole entry, looked up): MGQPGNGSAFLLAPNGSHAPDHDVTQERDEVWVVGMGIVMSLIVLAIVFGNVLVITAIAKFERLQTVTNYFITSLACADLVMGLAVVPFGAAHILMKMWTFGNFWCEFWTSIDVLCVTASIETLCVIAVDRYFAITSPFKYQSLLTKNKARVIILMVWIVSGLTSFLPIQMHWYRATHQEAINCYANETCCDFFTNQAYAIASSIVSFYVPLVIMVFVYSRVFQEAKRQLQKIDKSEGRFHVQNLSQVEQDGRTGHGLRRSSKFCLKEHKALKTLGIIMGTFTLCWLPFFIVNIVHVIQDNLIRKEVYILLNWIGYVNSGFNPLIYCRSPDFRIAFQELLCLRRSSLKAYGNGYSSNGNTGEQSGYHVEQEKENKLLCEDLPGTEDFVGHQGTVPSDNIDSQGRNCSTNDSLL
Sequence of Muscarinic acetylcholine receptor M1 (Homo sapiens) (P11229 whole entry, looked up): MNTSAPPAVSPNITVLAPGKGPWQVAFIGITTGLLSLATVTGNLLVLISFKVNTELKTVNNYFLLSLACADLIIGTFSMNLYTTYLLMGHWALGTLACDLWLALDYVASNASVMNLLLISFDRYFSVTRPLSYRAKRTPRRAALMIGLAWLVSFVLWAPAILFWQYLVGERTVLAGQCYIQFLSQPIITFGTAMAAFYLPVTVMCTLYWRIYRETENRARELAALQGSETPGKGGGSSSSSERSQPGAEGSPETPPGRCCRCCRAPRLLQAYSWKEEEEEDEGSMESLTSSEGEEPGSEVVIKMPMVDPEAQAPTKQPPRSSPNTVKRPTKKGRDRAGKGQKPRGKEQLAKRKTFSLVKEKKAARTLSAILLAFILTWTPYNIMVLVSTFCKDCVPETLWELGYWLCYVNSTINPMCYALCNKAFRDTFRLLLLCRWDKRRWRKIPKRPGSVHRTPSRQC
Sequence of KiSS-1 receptor (Homo sapiens) (Q969F8 whole entry, looked up): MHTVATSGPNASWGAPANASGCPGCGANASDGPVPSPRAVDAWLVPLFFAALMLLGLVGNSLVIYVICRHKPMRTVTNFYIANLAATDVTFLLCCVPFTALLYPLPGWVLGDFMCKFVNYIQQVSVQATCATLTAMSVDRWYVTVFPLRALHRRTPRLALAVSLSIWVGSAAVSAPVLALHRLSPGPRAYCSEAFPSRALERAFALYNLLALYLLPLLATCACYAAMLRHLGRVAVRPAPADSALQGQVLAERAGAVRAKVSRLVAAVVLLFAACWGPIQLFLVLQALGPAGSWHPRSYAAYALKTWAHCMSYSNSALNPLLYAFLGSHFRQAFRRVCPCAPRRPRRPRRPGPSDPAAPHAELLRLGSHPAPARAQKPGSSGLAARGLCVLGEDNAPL
Sequence of D(2) dopamine receptor (Homo sapiens) (P14416 whole entry, looked up): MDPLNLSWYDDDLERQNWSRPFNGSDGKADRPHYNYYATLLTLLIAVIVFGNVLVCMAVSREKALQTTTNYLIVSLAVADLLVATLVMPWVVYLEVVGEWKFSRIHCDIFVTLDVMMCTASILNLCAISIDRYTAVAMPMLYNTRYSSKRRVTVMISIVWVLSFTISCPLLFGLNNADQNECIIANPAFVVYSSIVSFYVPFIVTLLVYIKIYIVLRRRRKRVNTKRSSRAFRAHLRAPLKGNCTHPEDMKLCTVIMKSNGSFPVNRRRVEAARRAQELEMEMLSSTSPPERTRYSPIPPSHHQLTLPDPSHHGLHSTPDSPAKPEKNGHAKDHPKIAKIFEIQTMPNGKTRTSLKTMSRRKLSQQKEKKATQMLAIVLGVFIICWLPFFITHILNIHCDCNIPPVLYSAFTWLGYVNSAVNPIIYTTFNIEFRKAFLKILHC
Sequence of 5-hydroxytryptamine receptor 2A (Homo sapiens) (P28223 whole entry, looked up): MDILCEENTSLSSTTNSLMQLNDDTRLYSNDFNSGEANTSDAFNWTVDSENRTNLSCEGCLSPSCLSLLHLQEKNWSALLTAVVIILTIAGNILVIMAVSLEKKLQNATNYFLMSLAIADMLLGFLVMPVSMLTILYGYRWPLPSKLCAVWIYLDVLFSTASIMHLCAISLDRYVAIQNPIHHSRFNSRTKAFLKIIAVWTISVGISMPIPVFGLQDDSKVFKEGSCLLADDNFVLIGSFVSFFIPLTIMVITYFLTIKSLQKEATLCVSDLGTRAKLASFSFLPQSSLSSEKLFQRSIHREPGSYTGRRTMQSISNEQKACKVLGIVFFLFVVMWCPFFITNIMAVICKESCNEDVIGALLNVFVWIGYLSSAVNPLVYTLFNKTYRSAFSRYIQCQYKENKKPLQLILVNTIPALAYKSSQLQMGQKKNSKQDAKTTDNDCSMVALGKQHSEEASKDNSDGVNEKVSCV
Sequence of Gonadotropin-releasing hormone receptor (Homo sapiens) (P30968 whole entry, looked up): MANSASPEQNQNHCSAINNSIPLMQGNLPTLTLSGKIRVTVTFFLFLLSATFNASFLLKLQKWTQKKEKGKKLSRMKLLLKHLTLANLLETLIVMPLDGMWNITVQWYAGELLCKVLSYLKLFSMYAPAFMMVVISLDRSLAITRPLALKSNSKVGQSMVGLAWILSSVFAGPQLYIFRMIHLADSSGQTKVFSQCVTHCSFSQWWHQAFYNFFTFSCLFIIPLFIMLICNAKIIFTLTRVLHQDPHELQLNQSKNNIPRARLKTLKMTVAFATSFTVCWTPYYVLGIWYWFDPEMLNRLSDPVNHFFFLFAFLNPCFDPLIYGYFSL

CCN(CC)CCNc1ccc(CNC=O)c2sc3ccc(OC)cc3c(=O)c12
inactive: [3] | [4] | [5] | [6] | [7] | [8] | [9] | [12] | [13] | [14] | [15]
active: [1] 54.5 µM | [2] 24.3 µM | [10] 3.89 µM | [11] 10.6 µM

Clc1cc(Cl)c(-c2c(Cl)c(Cl)cc(Cl)c2Cl)cc1Cl
inactive: [1] | [2] | [3] | [4] | [5] | [6] | [7] | [8] | [9] | [10] | [11] | [12] | [13] | [16] | [14] | [15] | [17]

Nc1cnn([C@@H]2O[C@H](CO)[C@@H](O)[C@H]2O)c(=O)n1
inactive: [1] | [2] | [3] | [4] | [5] | [6] | [7] | [18] | [19] | [9] | [10] | [11] | [12] | [13] | [16] | [14] | [15]
active: [20] 1.45 µM

C/C=C(/C(=C/C)c1ccc(O)cc1)c1ccc(O)cc1
inactive: [2] | [3] | [4] | [5] | [6] | [7] | [8] | [12] | [16] | [14] | [15] | [17]
active: [1] 15 µM | [11] 2.9 µM

Cc1occc(=O)c1OC(=O)C(C)C
inactive: [1] | [2] | [3] | [4] | [5] | [6] | [7] | [8] | [9] | [11] | [12] | [16] | [14] | [15] | [17]

NS(=O)(=O)c1cc(-c2nn[nH]n2)c(NCc2cccs2)cc1Cl
inactive: [1] | [2] | [3] | [4] | [5] | [6] | [7] | [8] | [9] | [10] | [11] | [12] | [13] | [16] | [14] | [15]

CC(C)(O)c1ccccc1
inactive: [1] | [2] | [3] | [4] | [5] | [6] | [7] | [8] | [20] | [9] | [10] | [11] | [12] | [13] | [16] | [14] | [15] | [17]

Cc1cc(F)ccc1-c1cc(N2CC[C@@H](O)[C@H]2CO)ncc1N(C)C(=O)C(C)(C)c1cc(C(F)(F)F)cc(C(F)(F)F)c1
inactive: [2] | [3] | [4] | [5] | [6] | [7] | [9] | [10] | [11] | [12] | [15] | [17]
active: [1] 19 µM | [8] 14.3 µM | [19] 16 µM

— PubChem BioAssay (Tox21)
